Data published in the supplement of paper PMC13380429.
Values without a mark were called inactive.

System: Vero E6 infected with SARS-CoV-2
Experiment: inhibition of SARS-CoV-2 cytopathic effect; higher = more antiviral protection, active = above 15
Settings: 48 h

| SMILES | inhibition of SARS-CoV-2 cytopathic effect (1 nM) [%] | inhibition of SARS-CoV-2 cytopathic effect (8.33 nM) [%] | inhibition of SARS-CoV-2 cytopathic effect (100 nM) [%] | inhibition of SARS-CoV-2 cytopathic effect (833.33 nM) | inhibition of SARS-CoV-2 cytopathic effect (10000 nM) |
| --- | --- | --- | --- | --- | --- |
| O=C(Nc1ccc([N+](=O)[O-])cc1Cl)c1cc(Cl)ccc1O [niclosamide] | -0.87 | -2.63 | 0.39 | 11.4% | 4.29% |
| NS(=O)(=O)c1cc(C2(O)NC(=O)c3ccccc32)ccc1Cl (stereo not given) [chlorthalidone] | -0.87 | -0.18 | 4.69 | -3.83% | -3.63% |
| CCCCCCCCCCCCc1ccc(S(=O)(=O)Nc2nncs2)cc1 | -0.85 | 0.48 | -0.22 | -2.3% | -0.65% |
| CCN(CCO)CCCC(C)Nc1ccnc2cc(Cl)ccc12 (stereo not given) [hydroxychloroquine] | -0.29 | 2.78 | -0.76 | 0% | -0.85% |
| COc1cc(C)nc(-n2nc(C)cc2OC)n1 [epirizole] | 1.56 | 3.82 | -0.67 | 0.65% | -2.64% |
| COc1ccc(CN(C(=O)[C@@H](N)Cc2c(C)cc(C(N)=O)cc2C)[C@@H](C)c2ncc(-c3ccccc3)[nH]2)cc1C(=O)O [eluxadoline] | 2.78 | 1.84 | 0.96 | 1.03% | 1.03% |
| C[C@]12COC(=O)C[C@@H]1CC[C@@H]1[C@@H]2CC[C@@]2(C)[C@H]1CC[C@]2(C)O [Oxandrolone] | 1.55 | 0.57 | -0.27 | -0.56% | 0.44% |
| CCCc1nc(C(C)(C)O)c(C(=O)OCc2oc(=O)oc2C)n1Cc1ccc(-c2ccccc2-c2nnn[nH]2)cc1 [olmesartan-medoxomil] | -1.27 | 0.1 | -1.32 | 1.87% | 0.55% |
| O=C(Nc1cc(Oc2cc(F)c(NC(=O)C3(C(=O)Nc4ccc(F)cc4)CC3)cc2F)ccn1)C1CC1 [altiratinib] | -1 | 2.23 | 3.44 | -1.62% | 1.09% |
| Cc1ncc(-c2ccnc(Nc3ccc(S(C)(=O)=O)cc3)n2)n1C(C)C | 0.38 | -1.83 | -1.95 | 6.02% | -2.7% |
| CCCc1cc(C)[nH]c(=O)c1CNC(=O)c1cc(-c2ccc(N3CCN(C(C)C)CC3)nc2)cc2c1cnn2C(C)C | -1.83 | 1 | -2.55 | -0.64% | 42.3% (active) |
| Cc1cn([C@H]2C=C[C@@H](CO)O2)c(=O)[nH]c1=O [stavudine] | -1.15 | 2.97 | 4 | 2.52% | -1.21% |
| CC(C)(N)CC12CC3CC(CC(C3)C1)C2 [somantadine] | -2.05 | -1.35 | -0.66 | -1.44% | -6.1% |
| N=C(N)NC(=N)Nc1ccccc1 [1-phenylbiguanide] | -1.07 | -0.09 | 0.97 | 1.34% | -1.5% |
| CCc1nc2c(C)nc(C)cc2n1-c1ccc(CCNC(=O)NS(=O)(=O)c2ccc(C)cc2)cc1 [grapiprant] | -1.43 | -2.32 | -2.77 | -5.47% | -1.61% |
| O=C(OC(C(F)(F)F)C(F)(F)F)N1CCC(C(O)(c2ccc3c(c2)OCO3)c2ccc3c(c2)OCO3)CC1 | -1.87 | 0.04 | -0.31 | -1.03% | 0.49% |
| CC1=C(CC(=O)O)c2cc(F)ccc2/C1=C\c1ccc(S(C)(=O)=O)cc1 [exisulind] | -5.21 | -2.14 | -3.65 | 0.09% | -2.3% |
| CCOc1ccc(C[C@H]2NC(=O)CCSSC[C@@H](C(=O)N3CCC[C@H]3C(=O)N[C@@H](CCCN)C(=O)NCC(N)=O)NC(=O)[C@H](CC(N)=O)NC(=O)[C@H]([C@@H](C)O)NC(=O)[C@H]([C@@H](C)CC)NC2=O)cc1 [atosiban] | 1.81 | -1.47 | -2.35 | -0.16% | 0.37% |
| COc1ccccc1N1CCN(CCN2C(=O)c3ccccc3C(C)(C)C2=O)CC1 | 0.16 | -2.9 | 2.69 | -0.3% | 0.21% |
| CC(C)(C)c1cc(C(C)(C)C)c2c(c1)C(O)(C(F)(F)F)C(=O)O2 (racemic) | 5.52 | 2.66 | 4.61 | -0.2% | -1.15% |

| SMILES | inhibition of SARS-CoV-2 cytopathic effect (1 nM) [%] | inhibition of SARS-CoV-2 cytopathic effect (8.33 nM) [%] | inhibition of SARS-CoV-2 cytopathic effect (100 nM) [%] | inhibition of SARS-CoV-2 cytopathic effect (833.33 nM) | inhibition of SARS-CoV-2 cytopathic effect (10000 nM) |
| --- | --- | --- | --- | --- | --- |
| CC(C)C(=O)OC[C@@]1(N=[N+]=[N-])O[C@@H](n2ccc(N)nc2=O)[C@H](OC(=O)C(C)C)[C@@H]1OC(=O)C(C)C [balapiravir] | 2.39 | 1.09 | 0.61 | -0.11% | 0.76% |
| O=C(Nc1ccc(OC(F)(F)F)cc1)c1sccc1NCc1ccnc2ccccc12 | -2.32 | 3.56 | 4.81 | 4.77% | 5.44% |
| CC(=O)Nc1ccc(C(=O)Nc2ccccc2N)cc1 [tacedinaline] | 1.04 | 1.48 | -0.39 | -3.01% | -1.74% |
| CCOc1ccc(NC(=S)N2CCC(C(O)(c3ccccc3)c3ccccc3)CC2)cc1 | -2.59 | -1.73 | -2.48 | -3.52% | -4.05% |
| O[C@H]1[C@H](O)[C@@H](O)[C@H](O)[C@@H](O)[C@H]1O [inositol] | -0.68 | 0.73 | -1.55 | 1.69% | 2.84% |
| COc1ccc(-c2cc(=O)c3c(O)cc(O)cc3o2)cc1O [diosmetin] | -0.61 | -0.9 | -1.66 | -3.02% | 2.95% |
| COc1ccc(Cc2cnc(N)nc2N)cc1OC [diaveridine] | -0.02 | 0.43 | -0.86 | 2.81% | 0.75% |
| Nc1nc(Cl)nc2c1ncn2[C@@H]1O[C@H](CO)[C@@H](O)[C@@H]1F [clofarabine] | 0.13 | 2.08 | 1.42 | 2.37% | 3.69% |
| CC(=O)Nc1c(I)cc(I)c(C(=O)O)c1I [acetriazoic-acid] | -0.01 | 0.54 | -0.88 | 0.14% | -0.46% |
| NCCCCN [putrescine] | 2.4 | 3.44 | -0.12 | 4.47% | 0.82% |
| COc1ccc2[nH]c([S@@+]([O-])Cc3ncc(C)c(OC)c3C)nc2c1 [esomeprazole] | -1.94 | -1.72 | -0.5 | -0.9% | 0.21% |
| CC#CC(=O)N1CC[C@@H](n2c(=O)n(-c3ccc(Oc4ccccc4)cc3)c3c(N)ncnc32)C1 | -1.14 | 2.19 | 0.31 | -8.09% | -0.82% |
| CCCCN(Cc1ccc(C(=O)NO)cc1)C(=O)Nc1ccccc1 [nexturastat-A] | 0.96 | 0.67 | -0.8 | -3.85% | -13.9% |
| O=C(NNC(=O)c1ccc(CNS(=O)(=O)c2ccc(F)c(Cl)c2)cc1)c1ccccc1 | -1.42 | -1.3 | 3.13 | 0.57% | -0.76% |
| CC(C)Oc1ccc(-c2nn([C@@H](C)c3oc4ccc(F)cc4c(=O)c3-c3cccc(F)c3)c3ncnc(N)c23)cc1F | 1.54 | 2.74 | 0.14 | 0.53% | -3.52% |
| CC(C)(O)c1coc(S(=O)(=O)NC(=O)Nc2c3c(cc4c2CCC4)CCC3)c1 | -0.7 | -2.3 | -3.97 | 0.34% | -0.6% |
| Cn1c(CNc2ccc(C(=N)N)cc2)nc2cc(C(=O)N(CCC(=O)O)c3ccccn3)ccc21 [dabigatran] | -0.46 | 1.73 | -0.12 | 0.58% | 3.34% |
| c1ccc2c(c1)Sc1ccccc1N2C[C@H]1CN2CCC1CC2 [levomequitazine] | -10.3 | -6.41 | -8.62 | -7.33% | -13.9% |
| CC[C@@H](C(=O)[C@@H](C)[C@@H](O)[C@H](C)[C@@H]1O[C@@H]([C@@H](CC)C(=O)O)CC[C@@H]1C)[C@H]1O[C@]2(C=C[C@@H](O)[C@]3(CC[C@@](C)([C@H]4CC[C@](O)(CC)[C@H](C)O4)O3)O2)[C@H](C)C[C@@H]1C [Salinomycin (Procoxacin)] | -2.73 | 0.16 | 4.82 | 50.9% (active) | 57% (active) |
